In the supplement of paper PMC7366291 one finds glomerular width data, which are given here for 14 compounds.

Counter-ions that a name gives are not always drawn. ± gives the standard deviation of the averaged measurements.

The test relates to Danio rerio Tg(wt1b:EGFP) embryo, pronephros. Description: glomerular width (mean of left and right), fold change vs DMSO control; higher = wider glomerulus. To be noted: 25 µM; exposure: 24-48 hpf. In outline: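 Distances and angles describing the pronephros were computed by a Fiji macro from 16 reference points set manually on maximum projections of dorsal images. These images came from dechorionated Tg(wt1b:EGFP) zebrafish embryos held in agarose-filled 96-well plates after exposure to 25 μM compound in 0.5% DMSO, in HEPES-buffered E3 with 0.003% PTU, from 24 to 48 hpf at 28.5°C. Any value more than 2 SD from the feature mean was excluded. Features are stated as fold change relative to the mean of same-day DMSO-treated embryos.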
Compound `CC(=O)CC(c1ccc([N+](=O)[O-])cc1)c1c(O)c2ccccc2oc1=O` (centres undefined) [Acenocoumarol] came in with a glomerular width of 0.94618 ± 0.00069.

`COC(=O)Nc1nc2cc(Sc3ccccc3)ccc2[nH]1` [Fenbendazole] registered a glomerular width of 0.568 ± 0.027.

Turning to `O=c1[nH]c(=O)n(C2CCCO2)cc1F` (centres undefined) [Tegafur], the glomerular width came to 1.05 ± 0.057.

`CCN1C(=O)NC(c2ccccc2)C1=O` (centres undefined) [Ethotoin]: the glomerular width was 0.998 ± 0.037.

With `Nc1ccc(S(=O)(=O)c2ccc(N)cc2)cc1` [Dapsone], the glomerular width is 1.04 ± 0.077. The same measure for `Cn1c([N+](=O)[O-])cnc1COC(N)=O` [Ronidazole]: 0.99 ± 0.011. The same measure for `Cc1noc(NS(=O)(=O)c2ccc(N)cc2)c1C` [Sulfisoxazole]: 1.04 ± 0.058; for `Nc1ncn(C2OC(CO)C(O)C2O)c(=O)n1` (centres undefined) [Azacytidine-5]: 0.979 ± 0.017. The same measure for `Cc1ccc(S(=O)(=O)NC(=O)NN2CC3CCCC3C2)cc1` (centres undefined) [Gliclazide]: 1.05 ± 0.021. `NC[C@H]1O[C@H](O[C@H]2[C@H](O[C@@H]3O[C@H](CO)[C@@H](O)[C@H]3O)[C@@H](O)[C@H](N)C[C@@H]2N)[C@H](N)[C@@H](O)[C@@H]1O` [Ribostamycin sulfate salt] returned a glomerular width of 1.08 ± 0.019. Next, `Cc1ccc(S(=O)(=O)NC(=O)NN2CCCCCC2)cc1` [Tolazamide]: 0.948 ± 0.015. `CCN(CC)Cc1cc(Nc2ccnc3cc(Cl)ccc23)ccc1O` [Amodiaquin dihydrochloride dihydrate]: the glomerular width came out at 0.999 ± 0.012. `CS(=O)(=O)c1ccc([C@@H](O)[C@@H](CF)NC(=O)C(Cl)Cl)cc1` [Florfenicol]: the glomerular width was 1.01 ± 0.083.

`C[C@]12C=CC(=O)C=C1CC[C@@H]1[C@@H]2[C@@H](O)C[C@@]2(C)[C@H]1CC[C@]2(O)C(=O)CO` [Prednisolone] gave a glomerular width of 1.22 ± 0.043.
